PubChem BioAssay (Tox21)
Records with an inconclusive call do not appear. Active and inactive are the calls of the source. Unless noted, calls follow the shape of the dose curve; as a rule, active = well fitted curve in the direction sought with a large enough effect in the repeat runs; inconclusive = weak or mixed curves; inactive = no such curve, though single readings can be large; an effect the other way counts as inactive or inconclusive.

Experiments:
[1] = qHTS assay for small molecules that induce genotoxicity in human embryonic kidney cells expressing luciferase-tagged ATAD5 (AID 651632); also: nearly all actives have a fitted effect of over 15% in size
Procedure, shortened: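 ATAD5-luc HEK293T, 2,000 cells/well; cpd or DMSO pin-transferred; 16 hr, 37C/5% CO2; Amplite 30 min RT; luminescence.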

[2] = qHTS assay for small molecules that induce genotoxicity in human embryonic kidney cells expressing luciferase-tagged ATAD5 - cell viability (AID 651634; calls by dose curve; also: nearly all actives have a fitted effect of over 25% in size)
Procedure, shortened: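 Fluorescence from CellTiter-Fluor, reporting protease activity within live cells, served as the viability read-out. HEK293T cells carrying luciferase-tagged ATAD5 had been treated with compound for 15.5 hr at 37C.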

[3] = qHTS assay for small molecule disruptors of the mitochondrial membrane potential - cell viability (AID 720634; calls by dose curve;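 also: human HepG2 liver cancer cells; series mostly up to about 83 µM; nearly all actives have a fitted effect of over 20% in size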)
Procedure, shortened: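 Cells: HepG2, 2,000/well, attached overnight. Compound 1 hr, 37 C/5% CO2. +m-MPI dye, +CellTiter-Glo 30 min RT. Readout: luminescence (ATP).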

[4] = qHTS assay to test for compound auto fluorescence at 590 nm (red) in HepG2 cells (AID 720674)
Procedure, shortened: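 Compound auto-fluorescence is scored relative to Rose Bengal sodium, measured at 540/590 nm in live HepG2 cultures after 1 hr compound contact (37 C, 5% CO2).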

[5] = qHTS assay to test for compound auto fluorescence at 535 nm (green) in HepG2 cells (AID 720675)
[6] = qHTS assay to test for compound auto fluorescence at 460 nm (blue) in HEK293 cells (AID 720678)
Procedure, shortened: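 Auto fluorescence in the blue band was quantified as triamterene equivalency. HEK293 cells were seeded at 2,000/well, dosed after a 4-5 hr attachment, and kept overnight at 37C before the 405/460 nm reading.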

[7] = qHTS assay to test for compound auto fluorescence at 590 nm (red) in HEK293 cells (AID 720679)
Procedure, shortened: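 Autofluorescence equivalency to Rose Bengal sodium, 540/590nm, in HEK293 cells exposed overnight to 23 nL compound per well.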

[8] = qHTS assay for small molecule agonists of the p53 signaling pathway - cell viability (AID 651633; calls by dose curve;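 also: p53RE-bla HCT reporter cells with a stable beta-lactamase p53 reporter; series mostly up to about 83 µM; nearly all actives have a fitted effect of over 30% in size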)
Procedure, shortened: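 p53RE-bla cells, seeded at 4,000 per well and rested 5 h at 37 C/5% CO2, received compounds in DMSO for 16 h at 37 C. CellTiter-Glo was then added, and luminescence was read after 30 min at room temperature to gauge cytotoxicity.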

[9] = qHTS assay for small molecule disruptors of the mitochondrial membrane potential (AID 720635)
Procedure, shortened: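 HepG2 cells (2,000/well) attached overnight at 37C, then took compound for 1 hr at 37C, 5% CO2. Mito-MPS dye was added for 30 min; fluorescence was read at 490/535 nm (monomers) and 540/590 nm (aggregates).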
% is scaled to controls: 0 for no effect and ±100 for the full control effect.

NNC(=O)CCCCC(=O)NN
inactive: Potency [1] | outcome [2] | outcome [3] | outcome [4] | outcome [5] | outcome [6] | outcome [7]

CC1(C)S[C@@H]2[C@H](NC(=O)Cc3ccccc3)C(=O)N2[C@H]1C(=O)O (tested in a mixture with another compound)
inactive: Potency [1] | outcome [2] | outcome [3] | outcome [4] | outcome [5] | outcome [6] | outcome [7]

C=CC(=O)OCCOCCOCC
inactive: Potency [1] | outcome [8] | Potency [9] | outcome [4] | outcome [5] | outcome [6] | outcome [7]

N=C(N)N1CCc2ccccc2C1
inactive: Potency [1] | outcome [2] | outcome [3] | Potency [9] | outcome [4] | outcome [5] | outcome [6] | outcome [7]

CC(C)(O)c1ccc(C(C)(C)O)cc1
inactive: Potency [1] | outcome [8] | Potency [9] | outcome [4] | outcome [5] | outcome [6] | outcome [7]

O=C1CC2(CCCC2)CC(=O)N1CCNCC1COc2ccccc2O1 (stereo not given)
inactive: Potency [1] | outcome [2] | outcome [3] | outcome [4] | outcome [5] | outcome [7]

CCC(C)c1nccnc1OC (stereo not given)
inactive: Potency [1] | outcome [2] | Potency [9] | outcome [4] | outcome [5] | outcome [6] | outcome [7]

CC/C=C/CCCCCCCCCCOC(C)=O
inactive: Potency [1] | outcome [2] | outcome [3] | Potency [9] | outcome [4] | outcome [5] | outcome [7]

C=CCCCCCCCCOC(C)=O
inactive: Potency [1] | outcome [2] | outcome [3] | Potency [9] | outcome [4] | outcome [5] | outcome [6] | outcome [7]

N=C(N)S(=O)O
inactive: Potency [1] | outcome [2] | outcome [3] | Potency [9] | outcome [4] | outcome [5] | outcome [6] | outcome [7]

C[C@H]1COc2c(C3(N)CC3)c(F)cc3c(=O)c(C(=O)O)cn1c23
inactive: Potency [1] | outcome [2] | outcome [3] | Potency [9] | outcome [4] | outcome [5] | outcome [6] | outcome [7]

CC1=C(O)C(=O)CO1
inactive: Potency [1] | outcome [2] | outcome [3] | outcome [4] | outcome [5] | outcome [6] | outcome [7]

COc1cc(NS(=O)(=O)c2ccc(N)cc2)ncn1
inactive: Potency [1] | outcome [2] | outcome [3] | fluorescence, relative to Rose Bengal [4] -0.434% [at 18.6 µM] | fluorescence, % of fluorescein control [5] 0.0032% [at 18.6 µM] | fluorescence, % of fluorescent control [7] 0.185% [at 18.6 µM]

CCCCCCC(=O)c1ccccc1
inactive: Potency [1] | outcome [8] | outcome [3] | Potency [9] | outcome [4] | outcome [5] | outcome [6] | outcome [7]

CC/C=C\CCCCCCCCCCOC(C)=O
inactive: Potency [1] | outcome [2] | outcome [3] | Potency [9] | outcome [4] | outcome [5] | outcome [6] | outcome [7]

C=CCCCCCCCCCCCCCC
inactive: Potency [1] | outcome [3] | fluorescence, relative to Rose Bengal [4] -0.0589% [at 18.6 µM] | fluorescence, % of fluorescein control [5] -0.0523% [at 18.6 µM] | fluorescence, % of triamterene [6] 0.0937% [at 18.6 µM] | fluorescence, % of fluorescent control [7] 0.0885% [at 18.6 µM]

CC(CC(=O)Cl)CC(C)(C)C (stereo not given)
inactive: Potency [1] | outcome [2] | outcome [3] | Potency [9] | outcome [4] | outcome [5] | outcome [7]

NC(=O)CC[C@@H](N)C(=O)O
inactive: Potency [1] | outcome [2] | Potency [9] | outcome [4] | outcome [5] | outcome [7]

CC(=O)OC/C=C(/C)CCC=C(C)C
inactive: Potency [1] | outcome [2] | outcome [3] | Potency [9] | outcome [4] | outcome [5] | outcome [6] | outcome [7]

NS(=O)(=O)c1cc2c(cc1C(F)(F)F)NCNS2(=O)=O
inactive: Potency [1] | outcome [8] | outcome [3] | Potency [9] | fluorescence, relative to Rose Bengal [4] 0.362% [at 18.6 µM] | fluorescence, % of fluorescein control [5] -0.0771% [at 18.6 µM] | fluorescence, % of triamterene [6] -0.352% [at 18.6 µM] | fluorescence, % of fluorescent control [7] -0.333% [at 18.6 µM]

NNC(=O)OCc1ccccc1
inactive: Potency [1] | outcome [3] | Potency [9] | outcome [4] | outcome [5] | outcome [6] | outcome [7]

O=Cc1ccccc1S(=O)(=O)O
inactive: Potency [1] | outcome [8] | outcome [3] | Potency [9] | outcome [4] | outcome [5] | outcome [7]

O=C(O)/C=C(\CC(=O)O)C(=O)O
inactive: Potency [1] | outcome [8] | Potency [9] | outcome [4] | outcome [5] | outcome [6] | outcome [7]
